# Screening results: PubChem, Broad Institute
# This is a sample that favours compounds with a hit; in the whole collection about 3.3% have one here.
# GSIS activator: GLuc luminescence reporter in INS-1E cells, primary screen for activators of glucose-dependent secretion of insulin; activation, % at 16.6 µM; AID 743287, 2014; INS-1E GLuc reporter insulin secretion, 2-3 h; 370,000 compounds, 0.61% hits;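 active means lowest replicate activation of at least 40%, so every replicate reaches that level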
# ERAP1 inh: human ERAP1 aminopeptidase inhibitors, primary screen, biochemical, single point, plate reader; Endoplasmic reticulum aminopeptidase 1 (Homo sapiens), Q9NZ08; recombinant ERAP1, Leu-AMC fluorescence, 60 min; inhibition, % at 10.7 µM; 340,000 compounds, 0.15% hits; AID 652197, 2013;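 active means mean replicate inhibition of at least 30%, or all replicates individually reaching that 30% level; inactive means mean below 30% and not every replicate reaching it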
# FGF22 binding: binders of human FGF22 protein, primary screen, FGF22 synaptogenesis inhibitor project, biophysical, thermal shift, single point. 340,000 compounds, 1.5% hits. activity (Tm shift, normalised), % at 9.99 µM. AID 651658, 2012. recombinant FGF22 thermal shift, SYPRO orange fluorescence; percent of sucrose octasulfate shift, DMSO zero;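 active means mean Tm shift, scaled 0 neutral to 100 positive control, at about 1.3% or above, every replicate too, limit read from the data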
# CASP6 VEID inh: human caspase-6 inhibitors, primary screen, biochemical, VEID-R110 fluorescence, single point, set 2; purified caspase-6, Z-VEID-R110 cleavage fluorescence; 350,000 compounds, 0.53% hits; inhibition, % at 12.5 µM;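 active means mean inhibition across replicates at least about 35%, with every replicate also reaching that limit, limit read from the data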
# Target sequence (P55212 24-179 limits assumed): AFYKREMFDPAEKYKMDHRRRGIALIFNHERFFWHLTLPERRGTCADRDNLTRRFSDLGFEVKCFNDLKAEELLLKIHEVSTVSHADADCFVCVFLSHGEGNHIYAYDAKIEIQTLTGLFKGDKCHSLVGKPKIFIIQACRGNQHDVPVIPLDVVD
# Target sequence (P55212 194-293 limits assumed): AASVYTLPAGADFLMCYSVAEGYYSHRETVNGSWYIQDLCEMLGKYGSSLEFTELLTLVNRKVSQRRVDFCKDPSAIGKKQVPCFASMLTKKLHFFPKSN
# SIRT5 block: SIRT5 desuccinylase inhibitors, primary screen, biochemical, fluorescence imaging, single point, set 5 | NAD-dependent protein deacylase sirtuin-5, mitochondrial (Homo sapiens), Q9NXA8 | Purified SirT5, succinyl-peptide AMC, trypsin-coupled fluorescence | inhibition, % at 15 µM | 330,000 compounds, 1.1% hits | AID 652115, 2013; in the data active means inhibition above about 15%
# Target sequence (Q9NXA8 whole entry, looked up): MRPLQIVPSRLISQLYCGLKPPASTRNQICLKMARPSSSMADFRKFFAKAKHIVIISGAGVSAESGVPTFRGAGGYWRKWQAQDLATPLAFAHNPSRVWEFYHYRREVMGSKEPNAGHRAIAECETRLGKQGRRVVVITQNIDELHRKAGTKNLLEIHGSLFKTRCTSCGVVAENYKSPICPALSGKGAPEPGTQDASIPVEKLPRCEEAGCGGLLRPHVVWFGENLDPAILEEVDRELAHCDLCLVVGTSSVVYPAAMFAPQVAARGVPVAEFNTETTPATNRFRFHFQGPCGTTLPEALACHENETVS
# Hits are given with their value; n = inactive; x = no result shown.
SMILES,GSIS activator,ERAP1 inh,FGF22 binding,CASP6 VEID inh,SIRT5 block
O=C(C[C@H]1C[C@@H]2c3cc(NC(=O)C4CCOCC4)ccc3O[C@@H]2[C@@H](CO)O1)NCc1ccc2c(c1)OCO2,n,n,n,n,n
Cc1cccc(NC(=S)NCCN2CCOCC2)c1,n,n,n,n,n
Cc1coc2c(C)c3oc(=O)c(CCC(=O)N[C@@H](C)C(=O)N[C@@H](Cc4ccccc4)C(=O)O)c(C)c3cc12,n,n,n,n,26
O=C(NN=Cc1cccc2ccccc12)C(=O)NN=Cc1cccc2ccccc12,n,n,n,n,n
COC(=O)C1=C(O)/C(=C\c2cc(C)n(-c3ccccc3F)c2C)N=C1C,n,n,n,n,n
COc1cc(/C=C2/C(=O)NN(c3ccc(Cl)cc3)C2=O)cc(Br)c1O,n,n,n,81,n
c1ccc(Oc2ccccc2-c2cc(NCCc3cccnc3)n3nccc3n2)cc1,53,n,n,n,x
COc1ccc(NS(=O)(=O)c2cc(NC(=O)c3cc(=O)c4ccccc4o3)ccc2OC)cc1,x,n,43,n,n
CCCCCC(=O)Nc1cc(S(=O)(=O)O)cc2cc(S(=O)(=O)O)cc(O)c12,n,n,n,98,36
NC(=O)CSc1nccn1Cc1ccccc1,n,n,43.0,n,n
COc1ccc(-c2cc3nc4ccccc4n3c(N)c2C#N)cc1,86,n,n,n,n
CS(=O)(=O)N1CCC(C(=O)NCc2ccccc2)CC1,n,n,44,n,n
COc1ccc(S(=O)(=O)Nc2ccc3c(c2)C(=O)N([C@@H](C)CO)C[C@H](C)[C@H](CN(C)Cc2ccc(Cl)c(Cl)c2)O3)cc1,n,n,n,n,n
O=C(Nc1ccccc1)N1C[C@@H]2[C@H](c3ccccc31)[C@H](CO)N2C(=O)c1ccccc1F,n,x,x,x,x
Cc1ccc(SCC(=O)OCC(=O)NCCC2=CCCCC2)cc1,n,n,n,n,n
COc1ccc2ccc3cccc[n+]3c2c1,n,43.2,n,n,n
CCOc1ncccc1C(=O)OCC(=O)NCCc1ccc(S(N)(=O)=O)cc1,40.2,n,n,n,n
CCN1CCN(C(=O)NC(c2ccc(C)c(F)c2)C(Cl)Cl)CC1 (stereo unspecified),n,n,44,n,n
COc1ccc2c(c1)CCc1c(C(=O)Nc3cc(C)n(Cc4ccc(Cl)cc4)n3)noc1-2,47,x,x,x,x
Cc1ccc2c(c1)c1c(n2CC(O)CN2CCCCCC2)CCCC1 (stereo unspecified),n,n,n,x,n
O=C(CN1C(=O)COc2ccccc21)NNC(=O)Nc1ccccc1F,n,n,n,n,26
O=C(C1CCOCC1)N1C[C@@H]2[C@H](c3ccccc31)[C@H](CO)N2Cc1ccccc1F,n,n,n,n,15
C[C@H](O)C#Cc1cnc2c(c1)C(=O)N([C@H](C)CO)C[C@H](C)[C@@H](CN(C)C(=O)c1ccccc1)O2,n,n,n,n,n
C[C@@H]1CN([C@@H](C)CO)C(=O)c2cc(NC(=O)C3CCCCC3)ccc2O[C@@H](C)CCCCO[C@@H]1CN(C)CC1CCCCC1,n,n,n,n,n
CCNS(=O)(=O)c1ccc(NC(=S)NCC2CCCO2)cc1 (stereo unspecified),n,n,43,n,n
SMILES,GSIS activator,ERAP1 inh,FGF22 binding,CASP6 VEID inh,SIRT5 block
COc1ccc(NC(=O)CSc2nnc3ccc(-c4cccnc4)nn23)cc1OC,n,n,n,n,16.9
CCCC#Cc1ccc([C@H]2[C@@H](CO)N3C(=O)CN(C(=O)NC4CCCC4)C[C@@H]23)cc1,n,n,x,n,n
CCCn1c(C)cc(C(=O)COc2ccc(C)nc2[N+](=O)[O-])c1C,x,n,n,n,n
COC(=O)c1cc(O)cc(OC)c1Oc1cc(C)cc(O)c1C(=O)O,n,x,n,43,x
C[C@H]1CN([C@@H](C)CO)C(=O)c2cccc(NS(=O)(=O)c3ccc(Cl)cc3)c2O[C@H]1CN(C)C(=O)Nc1ccc2c(c1)OCO2,n,n,n,n,n
O=C(Nc1ccc(F)cc1)N1C[C@@H]2[C@H](c3ccccc31)[C@@H](CO)N2C(=O)Cc1ccccn1,n,n,n,n,n
Cc1ccc(Sc2ccc(/C=C3/C(=O)NN(c4ccccc4)C3=O)o2)cc1,n,n,n,n,n
CCOC(=O)C1=CCN(S(=O)(=O)c2ccc(C)cc2)C1c1cccc(Br)c1 (stereo unspecified),n,n,n,n,28.8
O=C(NCc1ccncc1)c1ccc(OCc2ccccc2)cc1,n,n,n,36,x
CCOC(=O)c1c(C)[nH]c(C(=O)COC(=O)c2cnccn2)c1C,70,n,n,n,n
CCCNC(=O)N1CC2(CCN(C(=O)c3cccnc3)CC2)c2c([nH]c3cc(OC)ccc23)[C@H]1CO,n,n,n,n,n
COc1cnc(-c2cccc(C(F)(F)F)c2)nc1OC,n,n,43,n,n
CN(C)CC(=O)N[C@@H]1C=C[C@@H](CC(=O)NCc2ccccc2F)O[C@H]1CO,n,n,n,n,n
O=C(C[C@@H]1C=C[C@H](NC(=O)C2CC2)[C@@H](CO)O1)NCCCN1CCOCC1,n,n,n,n,n
C[C@@H]1CN([C@H](C)CO)C(=O)c2c(c3ccccc3n2C)-c2ccccc2CO[C@@H]1CN(C)S(=O)(=O)c1ccc(C(F)(F)F)cc1,n,n,n,n,32
C[C@@H]1CCCCO[C@@H](CN(C)Cc2ccc(C(F)(F)F)cc2)[C@@H](C)CN([C@@H](C)CO)C(=O)c2cc(NS(=O)(=O)c3ccc(Cl)cc3)ccc2O1,n,n,n,n,16
O=C(O)c1ccc(NS(=O)(=O)c2ccc(C(=O)Nc3ccccc3)cc2)cc1,n,n,n,n,n
CC=Cc1ccc2n(c1=O)C[C@H]1[C@H](CO)[C@@H](C(=O)N[C@@H](C)c3ccccc3)[C@@H]2N1Cc1ccncc1 (mixture of isomers),n,n,16,n,n
Cc1ccc(S(=O)(=O)Nc2ccc3c(c2)C(=O)N([C@H](C)CO)C[C@@H](C)[C@H](CN(C)Cc2ccncc2)OCCCC[C@@H](C)O3)cc1,n,n,n,n,n
CN(Cc1ccccc1)C(=O)c1[nH]cnc1C(=O)NCc1ccccc1,n,n,n,n,n
CCOc1ccc(NC(=O)COC(=O)Cc2ccsc2)cc1,n,n,n,n,20
O=C(CSc1nnc(SCc2ccc(Cl)cc2)s1)N/N=C/c1c[nH]c2ccccc12,96,x,x,x,x
Cc1nc2ccccc2c(=O)n1/N=C/c1ccc(N(C)C)cc1,67,x,x,x,x
CCOC(=O)C1CCN(C(=O)Cc2ccccc2OC)CC1,n,n,56,n,n
